From PubChem BioAssay
An excerpt weighted towards active compounds, which were near 6.2% of everything screened.
Lassa entry inh – Lassa virus entry inhibition; Lassa virus pseudotype entry inhibition, cell reporter; Potency, µM (titrated, usually from 37.9 µM), most hits filed as inhibitors; 1.2% of 300,000 active; calls by dose curve; tested in HEK293 cells; note: nearly all actives have a fitted effect of over 50% in size
Marburg entry inh – Marburg virus entry inhibition. Marburg virus pseudotyped entry inhibition, cell reporter. Potency, µM (series often up to 37.8 µM), most hits filed as inhibitors. AID 540276. 1.8% of 300,000 active; calls by dose curve; tested in HEK293 cells
HCMV inh – blocks human cytomegalovirus replication | 4.5% of 410,000 active | HFF cells, HCMV-luciferase reporter, 72 h; active compounds read low | activity change, negative = inhibition, % at 57.5 µM; in the data active = activity change below about -60%; inconclusive = no clear call, values can overlap the other calls; inactive = above about -39%
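Inhibition of viral replication was scored as loss of reporter luminescence in HFFs infected with HCMV-luciferase (MOI 1 PFU/cell) for 72 h; compounds tested at 2 doses, normalized to buffer and Salinomycin controls.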
FMDV antiviral – blocks foot and mouth disease virus. FMDV antiviral cell-based qHTS. Potency, µM (titrated, usually from 57.9 µM), usual class: inhibitors. 1.2% of 410,000 active; calls by dose curve; tested in HEK293T cells; note: read-out not given here; nearly all actives have a fitted effect of over 45% in size
A number is an active result; n = inactive; u = inconclusive; x = no result given; + = active, no number.

SMILES	Lassa entry inh	Marburg entry inh	HCMV inh	FMDV antiviral
CN=C1S/C(=C\c2cc(C)n(-c3ccccc3F)c2C)C(=O)N1C	u	u	-66	n
O=C(c1ccccc1)c1ccc(NCCCn2ccnc2)c([N+](=O)[O-])c1	u	u	u	n
CCN(CC)S(=O)(=O)c1ccc(C(=O)NCc2ccc(C)cc2)cc1	18.3µM	n	n	n
CCOC(=O)C1CCN(Cc2ccc(O)c3ncccc23)CC1	n	u	u	n
CN(C)c1cc(N/N=C/c2ccc(Cl)cc2)nc(N(C)C)n1	12µM	u	u	n
CC(C)c1nnc(NC(=O)c2nc(SCc3ccc(F)cc3)ncc2Cl)s1	n	n	n	n
Cc1ccc(-c2nnn3c2nc(NC(C)C)c2ccccc23)cc1	x	x	n	n
COc1ccc(C(N)c2nccc3cc(OC)c(OC)cc23)cc1OC (stereo not given)	x	x	x	n
CC(C)CC(c1nnnn1C1CCCC1)N1CCN(c2ccccc2F)CC1 (stereo not given)	u	u	n	n
Cc1cc(Br)cc2c1N(Cc1ccccc1OC(C)C)C(=O)C2=O	u	u	-88	n
Cc1ccc2nc(SCC3CCCCO3)[nH]c2c1 (stereo not given)	u	2.8µM	n	u
Cc1ccc2c(c1)nnn2C1CCN(S(=O)(=O)c2ccc(C(=O)N3C(C)CCCC3C)cc2)CC1 (stereo not given)	u	7.9µM	-73	u
COc1cc(NC(=S)NC(=O)CCc2ccccc2)cc(OC)c1	n	n	-84	n
CN(C(=O)CSc1nnnn1-c1ccc(Cl)cc1)C1CCS(=O)(=O)C1 (stereo not given)	x	x	n	n
CCc1noc(C)c1C(=O)Nc1ccc(S(=O)(=O)N2CCCCC2)cc1	n	n	n	n
CC1(C)NC(=O)N(CCCCOc2ccc(Cl)cc2C=O)C1=O	x	x	-60	n
CCOC(=O)[C@]12Cc3ccc4ccccc4c3[C@H]1N(Cc1ccccc1)C(=O)c1ccccc12	x	x	n	22µM
O=C(COC(=O)COc1cccc(Br)c1)Nc1c(Cl)cccc1Cl	n	n	n	n
Cc1cccc(NS(=O)(=O)c2cc3c4c(c2)CCC(=O)N4CCC3)c1	u	u	u	n
Cc1ccc(N(CC(=O)N2CCCC2)S(C)(=O)=O)cc1C	n	n	n	n
CCOc1ccc(C(=O)NCC2CCN(CC3CCCCC3)CC2)cc1	n	n	n	n
CCc1cccc2c(C(=O)CN3C(=O)NC4(CCCCCC4)C3=O)c[nH]c12	u	u	-87	n
Cc1ccc(Cn2c(SCc3ccc(C(=O)NC4CCCC4)cc3)nc3ccncc32)cc1	n	n	-74	u
COc1ccc(Nc2nc(Nc3ccc(OC)cc3OC)nc(N3CCOCC3)n2)c(OC)c1	n	1µM	n	n
COc1cc(/C=C2\C(=O)NC(=O)N(c3ccccc3)C2=O)cc(OC)c1OC	n	u	n	u
SMILES	Lassa entry inh	Marburg entry inh	HCMV inh	FMDV antiviral
CCCCN(C(=O)CSCC(=O)Nc1cccc(C)c1)c1c(N)n(CCCC)c(=O)[nH]c1=O	n	n	n	n
Cc1cccc(NC(=O)Cn2c(=O)n(CC3CCC(C(=O)NCCc4ccccc4)CC3)c(=O)c3ccccc32)c1C (stereo not given)	n	n	n	n
CCOc1ccccc1N(CC(=O)Nc1ccc(OC)cc1)S(=O)(=O)c1ccccc1	x	x	u	n
O=C(c1ccc(COc2ccc(Cl)cc2)o1)N1N=C(C(F)F)CC1(O)C(F)F (stereo not given)	n	n	-70.0	u
CCOc1ccccc1N(CC(=O)N1CCOCC1)S(=O)(=O)c1ccc(SC)cc1	5.62µM	u	n	n
COc1cccc(/C=N/Nc2ccc([N+](=O)[O-])cn2)c1O	u	u	-98	u
COc1ccc(N2CC(O)(c3ccc(F)cc3)[N+]3=C2CCCC3)cc1 (stereo not given)	n	n	-81.1	n
COc1ccc2[nH]c(C)c(CCNC(=S)Nc3cc(C)ccc3C)c2c1	n	n	-61	n
CCCCn1c(SCC(=O)Nc2nnc(C(C)C)s2)nc2c1c(=O)n(C)c(=O)n2C	u	n	-75	n
CCCCn1nc(NC(=O)c2cccs2)c2cc3ccccc3nc21	u	16µM	n	n
CCc1nc(N2CCCCC2C)c2oc3ccccc3c2n1 (stereo not given)	u	18.3µM	n	u
O=C(N/N=C1\CC(c2ccccc2)Oc2ccccc21)c1ccc(O)cc1 (stereo not given)	u	n	u	n
CC(C)N(CC#CC(O)(c1ccccc1)c1ccccc1)C(C)C	n	u	n	n
CCOC(=O)c1c(C)n(-c2ccccc2)c2ccc(OC(=O)c3ccccc3NC(=O)C(C)(C)C)cc12	n	x	-93.5	u
CCc1ccccc1NC(=O)c1cc(-c2cccs2)on1	n	n	n	n
Cc1cc(C)c(NC(=O)Nc2sc3nc4n(c(=O)c3c2C)CCC(C)CC4)c(C)c1 (stereo not given)	x	n	n	n
O=C(CCN1C(=O)/C(=C/c2ccccc2F)SC1=S)NCCc1ccc(O)cc1	x	x	-93	n
O=C(Cn1nc2ccccc2n1)N/N=C/c1cc([N+](=O)[O-])ccc1O	u	10µM	n	n
COc1ccc(N2C(=O)c3ccccc3NC2c2cccnc2)cc1 (stereo not given)	u	u	n	n
Cc1ccc(-c2nnc(Nc3ccc4c(c3)OCO4)c3ccccc23)cc1S(=O)(=O)NCCO	n	n	-94	u
Cc1c(NS(=O)(=O)c2cccc(C(=O)NCc3ccco3)c2)c(=O)n(-c2ccccc2)n1C	n	u	n	n
O=C(NC(=S)NNC(=O)c1ccccc1O)c1ccccc1	n	n	n	n
CC1=Nc2cc(C(=O)NCC3CCCO3)ccc2Sc2ccc(C)cc21 (stereo not given)	x	x	-72	n
CC1CN=C(N(C(=O)Nc2ccccc2)C(C)c2ccccc2)S1 (stereo not given)	x	x	n	n
CC(=NNC(=S)Nc1ccccc1Cl)c1ccccn1	0.25µM	u	-99	n
SMILES	Lassa entry inh	Marburg entry inh	HCMV inh	FMDV antiviral
c1ccc(CCc2ccc3n2Cc2cnnn2-c2ccccc2-3)cc1	x	x	n	u
O=C(Nc1cccc(C(=O)O)c1)Nc1ccc2c(c1)OCO2	0.316µM	u	n	u
COc1ccc(-c2nc(-c3ccc(Br)o3)no2)cc1OC	x	x	n	n
CC(C)c1nc(SCC(=O)N2CCN(c3ccccc3)CC2)c2c(=O)n(C)c(=O)n(C)c2n1	x	x	n	20µM
Cc1ccsc1/C=N/NC(=O)c1ccncc1	n	n	n	n
COc1ccc(OC)c(CCNC(=O)c2cc3cccc4c3n2CCS4)c1	n	x	n	4.47µM
Cc1ccc(C2CC(c3ccc(Cl)cc3)=NNC2=O)cc1 (stereo not given)	u	n	n	u
Cc1cc(NS(=O)(=O)c2ccc(NC(=O)C(c3ccccc3)c3ccccc3)cc2)no1	n	n	n	n
Cc1ccc(Cn2nc(C)c(C(=O)NCC(c3cccs3)N3CCOCC3)c2Cl)cc1 (stereo not given)	13µM	n	u	u
CCOC(=O)N(C)c1ccc(C(O)(C(F)(F)F)C(F)(F)F)cc1	u	u	n	n
O=[N+]([O-])c1ccc(N/N=C2/CCCCC2c2ccccn2)cc1 (stereo not given)	u	1.12µM	n	n
COc1ccc(CNCCC(c2ccc(OC(C)C)cc2)C(C)C)cc1OC (stereo not given)	21µM	u	-104	u
O=C(Nc1ccc(Cl)c([N+](=O)[O-])c1)C(Sc1ccccc1)c1ccccc1 (stereo not given)	u	u	-102	u
CCOC(=O)c1c(-c2ccccc2)oc2ccc(O)c(CN3CCN(C)CC3)c12	u	u	-66	n
